# Test results as given in PubChem BioAssay (NCATS).
# Records with an inconclusive call do not appear. Unmarked numbers belong to inactive results. Calls of active or inactive are those of the source. Calls come from the whole dose curve; as a rule, active = well fitted inhibition curve with a large enough effect; inconclusive = small, poorly fitted or top-dose-only effect; inactive = flat fitted curve, though single readings scatter.
# How the values were obtained:
# [1] = system: CRL-7250; assay: Cytotoxic Profiling of Annotated Libraries Using Quantitative High-Throughput Screening (AID 1296008); details: Five cell lines viability, CellTiter-Glo ATP luminescence, 48-72 h; max response: stronger effect = lower value; note: potency is the fitted concentration of half-maximal effect; for max response: % is set by controls: 0 for no effect and ±100 for the full control effect
# Method in brief: (§1)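 Cytotoxicity was measured as CellTiter-Glo ATP luminescence, read after 10 min at room temperature. Compound treatment of the cells lasted 48 or 72 hr at 37 degrees Celsius in a qHTS format.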
# [2] = system: HaCat; assay: as above; details: Five cell lines viability, CellTiter-Glo ATP luminescence, 48-72 h; max response: stronger effect = lower value
# Method in brief: as §1
# [3] = system: KB-3-1; assay: as above; details: Five cell lines viability, CellTiter-Glo ATP luminescence, 48-72 h; max response: stronger effect = lower value
# Method in brief: as §1
# [4] = system: NIH3T3; assay: as above; details: Five cell lines viability, CellTiter-Glo ATP luminescence, 48-72 h; max response: stronger effect = lower value
# Method in brief: as §1
# [5] = system: HACAT; assay: qHTS assay to identify novel small-molecules to repurpose for Merkel cell carcinoma treatment (AID 1296009); details: MCC and control cell lines, CellTiter-Glo viability, 72 h; at 44.8 µM (top of the series) unless noted
# Method in brief: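 After compound transfer in DMSO, plates were kept 72 hr at 37 degree celsius. Luminescent ATP signal from CellTiter-Glo served as viability measure, normalized against DMSO and no-cell controls.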
# Note: nearly all actives have a fitted effect of over 60% in size.
smiles,measurement,setting,value
O=C(Nc1ccc(N2C(=O)[C@@H]3[C@H](C2=O)[C@@H]2C=C[C@H]3C2)c(Cl)c1)c1ccccn1,max response,[1],-25.2%
same,max response,[2],-18.9%
same,max response,[3],-24.5%
same,max response,[4],-23.8%
Cc1ccc(C(C)C)c(O[C@@H]2O[C@H](CO)[C@@H](O)[C@H](O)[C@H]2O)c1,Potency,[1],16.1 µM (active)
same,max response,[2],-17.5%
same,max response,[3],-7.27%
same,max response,[4],2.1%
O=C(NCC(=O)N1CCCC1)Nc1ccc2cnccc2c1,max response,[1],-0.26%
same,max response,[2],-20.6%
same,max response,[3],-4.72%
same,max response,[4],-5.01%
COc1ccc(CCc2nc3cc(-c4c(C)noc4C)ccc3n2CC(C)N2CCOCC2)cc1Cl (configuration not stated),max response,[1],-13.4%
same,max response,[2],-1.2%
same,max response,[3],0.0649%
same,max response,[4],-17.1%
CC(C)(CO)c1cc2cc(NC(=O)C3(c4ccc5c(c4)OC(F)(F)O5)CC3)c(F)cc2n1CC(O)CO (configuration not stated),outcome,[1],inactive
same,max response,[2],-17.2%
same,outcome,[3],inactive
same,max response,[4],-6.55%
CC(C)C[C@H](CO)Nc1nc(S[C@@H](C)c2ccccc2)nc2nc(N)sc12,max response,[1],1.1%
same,max response,[2],-4.79%
same,outcome,[3],inactive
same,max response,[4],2.79%
O=C(c1ccc(Cl)cc1)N1CCN(c2ccnc3cc(Cl)ccc23)CC1,max response,[1],3.03%
same,max response,[2],-18.2%
same,max response,[3],-24.7%
same,max response,[4],-1.68%
C=CC(=O)N1CC(N2CCN(C(=O)CNc3cc(C4CC4)c(Cl)cc3O)CC2)C1,outcome,[1],inactive
same,outcome,[2],inactive
same,outcome,[3],inactive
same,outcome,[4],inactive
same,outcome,[5],inactive
Fc1ccc(-c2nc(-c3ccccc3F)[nH]c2-c2ccncc2)cc1,max response,[1],3.37%
same,max response,[2],4.02%
same,outcome,[3],inactive
same,max response,[4],4.47%
COCCNCc1ccc(-c2cc3nccc(Oc4ccc(NC(=O)C5(C(=O)Nc6ccc(F)cc6)CC5)cc4F)c3s2)nc1,Potency,[1],18.4 µM (active)
same,Potency,[2],23.1 µM (active)
same,Potency,[3],6.51 µM (active)
same,Potency,[4],0.731 µM (active)
CC(C)CCNc1ncccc1C(=O)N1CCN(Cc2ccccc2)CC1,max response,[1],-4.32%
same,max response,[2],1.63%
same,max response,[3],4.22%
same,max response,[4],2.66%
O=C1Nc2ccccc2-c2nc3ccccc3c(=O)n2-c2c(O)cccc21,max response,[1],3.48%
same,max response,[2],-26.5%
same,max response,[3],0.451%
same,max response,[4],1.73%
C[C@@H]1C[C@H]2O[C@@]3(O[C@@H]2C(C)(C)O)C(O)[C@@]2(C)C4CCC5C(C)(C)[C@@H](O[C@H]6OC[C@H](O)[C@@H](O)[C@@H]6O)CC[C@@]56C[C@@]46CC[C@]2(C)C13 (some centres not stated),max response,[1],1.57%
same,max response,[2],-16.2%
same,max response,[3],-6.46%
same,max response,[4],-0.0399%
CN1CCN(C2=Nc3ccccc3Nc3ccc(Cl)cc32)CC1,max response,[1],-0.222%
same,outcome,[2],inactive
same,max response,[3],-4.21%
same,max response,[4],2.15%
same,outcome,[5],inactive
COc1c(C)cc(NC(=O)c2nn(Cc3ccc(F)cc3)c3c2CN(C(=O)c2ccc[nH]2)C[C@]3(C)C(N)=O)cc1C,max response,[1],-1.93%
same,max response,[2],-0.617%
same,outcome,[3],inactive
same,max response,[4],-14%
C=C1CCC2C(C)(C(=O)O)CCCC2(C)C1CCC1=CCOC1=O (configuration not stated),outcome,[1],inactive
same,outcome,[2],inactive
same,max response,[3],-6.84%
same,outcome,[4],inactive
same,outcome,[5],inactive
CCC(C)c1ccc(NC(=O)Cn2cnc3c2c(=O)n(C)c(=O)n3C)cc1 (configuration not stated),max response,[1],-7.14%
same,max response,[2],-17.7%
same,max response,[3],-2.48%
same,max response,[4],-2.04%
CC(=O)O[C@@H]1[C@@H](O)[C@H](O[C@@H]2[C@@H](O)[C@@H](O)[C@H](O[C@H]3[C@H](O[C@H]4[C@H](O[C@H]5CC[C@@]6(C)C(CC[C@]7(C)C6CC=C6[C@@H]8CC(C)(C)CC[C@]8(C(=O)O)CC[C@]67C)[C@]5(C)CO)O[C@H](CO)[C@@H](O)[C@@H]4O)OC[C@@H](O)[C@@H]3O)O[C@H]2C)OC[C@H]1O (some centres not stated),max response,[1],-25.8%
same,max response,[2],3.54%
same,max response,[3],9.51%
same,max response,[4],3.03%
Cn1nc(C(C)(C)C)cc1C(=O)N[C@@H](Cc1cccc(Cl)c1)C(=O)NCC#N,outcome,[1],inactive
same,max response,[2],-0.262%
same,max response,[3],0.545%
same,outcome,[4],inactive
COc1c(CCC(=O)O)cccc1O[C@@H]1O[C@H](CO)[C@@H](O)[C@H](O)[C@H]1O,outcome,[1],inactive
same,outcome,[2],inactive
same,max response,[3],0.734%
same,max response,[4],0.319%
same,outcome,[5],inactive
C[C@@H]1O[C@@H](O[C@H]2[C@H](OC(=O)[C@]34CCC(C)(C)C[C@H]3C3=CCC5[C@@]6(C)C[C@H](O)[C@H](O[C@@H]7O[C@H](C(=O)O)[C@@H](O)[C@H](O)[C@H]7O)[C@@](C)(CO)C6[C@H](O)C[C@@]5(C)[C@]3(C)C[C@H]4O)O[C@@H](CO)[C@@H]2O)[C@H](O)[C@H](O)[C@H]1O[C@@H]1OC[C@@H](O)[C@H](O[C@H]2OC[C@](O)(CO)[C@H]2O)[C@H]1O (some centres not stated),outcome,[1],inactive
same,max response,[2],-2%
same,max response,[3],-0.0365%
same,max response,[4],-0.318%
COc1c2c(nc3occc13)C(CC=C(C)C)(OC)C(O)CC2 (configuration not stated),max response,[1],-11.5%
same,max response,[2],-1.05%
same,max response,[3],-4.13%
same,max response,[4],-1.61%
C[C@@H](O[C@H]1OCCN(Cc2nn(P(=O)(O)O)c(=O)[nH]2)[C@H]1c1ccc(F)cc1)c1cc(C(F)(F)F)cc(C(F)(F)F)c1,max response,[1],0.664%
same,max response,[2],-1.44%
same,max response,[3],6.69%
same,max response,[4],-9.38%
O=C(NCC1(N2CCN(c3ccccc3)CC2)CCOCC1)c1cccnc1Sc1ccccc1,outcome,[1],inactive
same,max response,[2],-2.8%
same,max response,[3],1.24%
same,outcome,[4],inactive
O=C(NC[C@H](O)CN1CCc2ccccc2C1)c1ccnc(NC2CCC2)c1,max response,[1],-5.29%
same,max response,[2],-27.8%
same,max response,[3],-4.24%
same,max response,[4],-20.6%
NS(=O)(=O)c1ccc(N2N=C(c3ccccc3)CC2c2ccccc2)cc1 (configuration not stated),max response,[1],-0.316%
same,max response,[2],4.65%
same,max response,[3],-12.2%
same,max response,[4],2.93%
CC(C)C(C)C(O)C1CC23CC(=O)C4(O)C(=C2CCC3C1C)C=CC1(O)CC(O)CCC14C (configuration not stated),max response,[1],-22.9%
same,max response,[2],2.09%
same,max response,[3],5.36%
same,max response,[4],-0.33%
COCCN(C(=O)c1cc(OC)c(OC)c(OC)c1)c1nc(-c2ccccc2)cs1,max response,[1],-0.0444%
same,max response,[2],0.0568%
same,max response,[3],5.9%
same,max response,[4],3.38%
COc1c2c(c(C)c3c1C(=O)OC3)O[C@@]1(C)C[C@@H](OC(C)=O)[C@]34O[C@](OC)(CC[C@]3(C)[C@H]1C2)OC4(C)C,max response,[1],-3.21%
same,max response,[2],-9.22%
same,max response,[3],1.98%
same,max response,[4],4.28%
CCOc1ccc(-n2c([C@@H](C)N(Cc3cccnc3)C(=O)Cc3ccc(OC(F)(F)F)cc3)nc3ncccc3c2=O)cc1,max response,[1],0.299%
same,max response,[2],-4.53%
same,max response,[3],4.98%
same,max response,[4],-0.198%
CC(=O)[C@H]1CC[C@H]2[C@@H]3CC=C4C[C@@H](OS(=O)(=O)O)CC[C@]4(C)[C@H]3CC[C@]12C,outcome,[1],inactive
same,max response,[2],1.57%
same,max response,[3],2.57%
same,max response,[4],-4.15%
COCCCNC(=O)c1ccc(Cn2c(=O)c3ccccc3n(Cc3ccc(C(C)C)cc3)c2=O)cc1,max response,[1],-3.32%
same,max response,[2],1.44%
same,outcome,[3],inactive
same,max response,[4],4.09%
C=CC(C)(O)CC/C=C(\C)C(=O)OC1C(O)C(CO)OC(OC(=O)C23CCC(C)(C)CC2C2=CCC4C5(C)CCC(OC6OC(COC7OCC(OC(C)=O)C(O)C7OC7OC(COC(C)=O)C(O)C(O)C7OC(C)=O)C(O)C(O)C6OC6OCC(O)C(O)C6O)C(C)(C)C5CCC4(C)C2(C)C(O)C3O)C1OC1OCC(OC2OCC(O)C(OC3OCC(O)C(O)C3O)C2O)C(O)C1O (configuration not stated),Potency,[1],0.891 µM (active)
same,max response,[2],-18.3%
same,max response,[3],-19.5%
same,max response,[4],-5.37%
NS(=O)(=O)c1ccc(N2CCN(CC[C@@H]3OCCc4ccccc43)CC2)cc1,max response,[1],-8.79%
same,max response,[2],-12.7%
same,max response,[3],-10.3%
same,max response,[4],-0.981%
CNC(=O)c1ccc2c(c1)CCO[C@H]2CCN1CCN(c2ccc(OC)cc2)CC1,max response,[1],1.26%
same,max response,[2],-0.835%
same,max response,[3],-8.62%
same,max response,[4],2.66%
COc1cc2c(cc1OCCCN1CCCC1)N=C(N)C21CCC1,max response,[1],-5.27%
same,max response,[2],2.83%
same,max response,[3],0.253%
same,outcome,[4],inactive; activator
C[C@H]1CO[C@@H]2Cn3cc(C(=O)NCc4ccc(F)cc4F)c(=O)c(O)c3C(=O)N12,max response,[1],-9.56%
same,max response,[2],1.95%
same,max response,[3],-18.7%
same,max response,[4],2.62%
C/C=C/C=C/C(=O)O[C@@H]1C=C2COC(=O)[C@]2(O)[C@@]2(C)CCCC(C)(C)[C@H]12,max response,[1],-1.83%
same,outcome,[2],inactive
same,max response,[3],0.722%
same,outcome,[4],inactive
same,outcome,[5],inactive
CC(=O)OC1CC(C)(C(=O)O)CC2C3=CC(=O)C4C5(C)CCC(OC6OC(C(=O)O)C(O)C(O)C6OC6OC(C(=O)O)C(O)C(O)C6O)C(C)(C)C5CCC4(C)C3(C)CCC12C (configuration not stated),max response,[1],-2.54%
same,outcome,[2],inactive
same,max response,[3],3.1%
same,max response,[4],1.8%
same,outcome,[5],inactive [at 9.27 µM]
O=C(Nc1ccc(N(Cc2ccsc2)C(=O)Cn2nnc3ccccc32)cc1)C1CC1,max response,[1],-5.74%
same,outcome,[2],inactive
same,max response,[3],6.41%
same,max response,[4],4.89%
same,outcome,[5],inactive
